# Data reported in the supplement of paper PMC10849652.
# About 8,800 targets were measured; listed, in parts, are those with a hit and a random draw of the rest. About 0.5% of all pairs of compound and target were hits. Values without a mark were called inactive.
# Experiments:
# Assay in all cases: log2 fold change, soluble protein after heating vs DMSO (PISA); higher = thermal stabilisation; K562 lysate, 10 uM; active = over 0.2 and 3.5 SD of the protein, either way, in both replicates (recomputed)
# [1] = compound: NCC(=O)Nc1ccc(-n2nc(C(F)(F)F)cc2-c2ccc3c(ccc4ccccc43)c2)cc1
# How it was run: (§1)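 K562 pellets were dounce-homogenised in PBS pH 7.4 with 1 mM MgCl2, and the crude extract at 1 mg/mL protein was treated with 10 μM compound for 30 min. Aliquots were heated for 3 min across 48°C-58°C, pooled, and brought to 0.5% NP-40 at 4°C; soluble protein was the supernatant after 21,000xg for 90 min. Soluble protein was quantified by TMTpro 16plex LC-MS/MS with channel sums equalised, and reported as log2 fold change in thermal stability against DMSO controls, with values from duplicates.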
# [2] = compound: O=C(CCCCCCC(=O)Nc1ccccc1)NO [vorinostat]
# How it was run: as §1
# [3] = compound: O=C(O)c1ccc2c(c1)nc(Nc1cccc(Cl)c1)c1ccncc12 [silmitasertib]
# How it was run: as §1
# [4] = compound: O=C1NC(=O)C(c2cnc3ccccn23)=C1c1cn2c3c(cc(F)cc13)CN(C(=O)N1CCCCC1)CC2
# How it was run: as §1
# [5] = compound: c1cn2cc(-c3ccc4cn[nH]c4c3)nc(Nc3ccc(N4CCOCC4)cc3)c2n1 [entospletinib]
# How it was run: as §1
# Sequence of UniProt P00374 (P00374 whole entry, looked up): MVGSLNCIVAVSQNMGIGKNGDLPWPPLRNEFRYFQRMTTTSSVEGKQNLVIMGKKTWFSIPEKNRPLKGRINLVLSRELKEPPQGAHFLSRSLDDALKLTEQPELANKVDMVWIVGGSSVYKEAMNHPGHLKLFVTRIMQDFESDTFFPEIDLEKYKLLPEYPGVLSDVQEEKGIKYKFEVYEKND
# Sequence of UniProt Q9H5X1 (Q9H5X1 whole entry, looked up): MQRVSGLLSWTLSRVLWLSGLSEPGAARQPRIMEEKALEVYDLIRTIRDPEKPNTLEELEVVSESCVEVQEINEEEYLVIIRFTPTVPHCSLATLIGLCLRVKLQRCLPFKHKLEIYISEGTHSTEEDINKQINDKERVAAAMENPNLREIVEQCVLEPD
# Sequence of UniProt Q13948 (Q13948 whole entry, looked up): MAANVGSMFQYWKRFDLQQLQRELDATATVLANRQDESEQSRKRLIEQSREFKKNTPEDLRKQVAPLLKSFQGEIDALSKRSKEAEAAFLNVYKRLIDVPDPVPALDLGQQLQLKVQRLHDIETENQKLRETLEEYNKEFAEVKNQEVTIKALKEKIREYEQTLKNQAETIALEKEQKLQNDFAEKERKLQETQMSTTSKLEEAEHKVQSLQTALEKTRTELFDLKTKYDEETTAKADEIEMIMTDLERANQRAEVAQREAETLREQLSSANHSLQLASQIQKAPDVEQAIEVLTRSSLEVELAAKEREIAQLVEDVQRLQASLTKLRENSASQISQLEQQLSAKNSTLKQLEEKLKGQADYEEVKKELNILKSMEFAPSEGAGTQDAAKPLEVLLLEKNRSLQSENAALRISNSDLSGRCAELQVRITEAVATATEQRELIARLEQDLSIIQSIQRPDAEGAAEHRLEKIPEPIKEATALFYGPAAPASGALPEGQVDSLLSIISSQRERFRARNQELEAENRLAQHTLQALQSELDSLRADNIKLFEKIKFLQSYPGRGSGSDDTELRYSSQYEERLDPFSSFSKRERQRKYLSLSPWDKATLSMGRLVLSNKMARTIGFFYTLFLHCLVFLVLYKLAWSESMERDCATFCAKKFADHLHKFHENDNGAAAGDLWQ
# Sequence of UniProt P67870 (P67870 whole entry, looked up): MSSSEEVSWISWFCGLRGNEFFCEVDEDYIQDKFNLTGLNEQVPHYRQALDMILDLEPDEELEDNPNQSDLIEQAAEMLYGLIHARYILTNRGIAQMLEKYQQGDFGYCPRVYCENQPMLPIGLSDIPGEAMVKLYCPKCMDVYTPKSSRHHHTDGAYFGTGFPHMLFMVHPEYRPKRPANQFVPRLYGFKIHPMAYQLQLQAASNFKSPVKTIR
# Sequence of UniProt O75153 (O75153 whole entry, looked up): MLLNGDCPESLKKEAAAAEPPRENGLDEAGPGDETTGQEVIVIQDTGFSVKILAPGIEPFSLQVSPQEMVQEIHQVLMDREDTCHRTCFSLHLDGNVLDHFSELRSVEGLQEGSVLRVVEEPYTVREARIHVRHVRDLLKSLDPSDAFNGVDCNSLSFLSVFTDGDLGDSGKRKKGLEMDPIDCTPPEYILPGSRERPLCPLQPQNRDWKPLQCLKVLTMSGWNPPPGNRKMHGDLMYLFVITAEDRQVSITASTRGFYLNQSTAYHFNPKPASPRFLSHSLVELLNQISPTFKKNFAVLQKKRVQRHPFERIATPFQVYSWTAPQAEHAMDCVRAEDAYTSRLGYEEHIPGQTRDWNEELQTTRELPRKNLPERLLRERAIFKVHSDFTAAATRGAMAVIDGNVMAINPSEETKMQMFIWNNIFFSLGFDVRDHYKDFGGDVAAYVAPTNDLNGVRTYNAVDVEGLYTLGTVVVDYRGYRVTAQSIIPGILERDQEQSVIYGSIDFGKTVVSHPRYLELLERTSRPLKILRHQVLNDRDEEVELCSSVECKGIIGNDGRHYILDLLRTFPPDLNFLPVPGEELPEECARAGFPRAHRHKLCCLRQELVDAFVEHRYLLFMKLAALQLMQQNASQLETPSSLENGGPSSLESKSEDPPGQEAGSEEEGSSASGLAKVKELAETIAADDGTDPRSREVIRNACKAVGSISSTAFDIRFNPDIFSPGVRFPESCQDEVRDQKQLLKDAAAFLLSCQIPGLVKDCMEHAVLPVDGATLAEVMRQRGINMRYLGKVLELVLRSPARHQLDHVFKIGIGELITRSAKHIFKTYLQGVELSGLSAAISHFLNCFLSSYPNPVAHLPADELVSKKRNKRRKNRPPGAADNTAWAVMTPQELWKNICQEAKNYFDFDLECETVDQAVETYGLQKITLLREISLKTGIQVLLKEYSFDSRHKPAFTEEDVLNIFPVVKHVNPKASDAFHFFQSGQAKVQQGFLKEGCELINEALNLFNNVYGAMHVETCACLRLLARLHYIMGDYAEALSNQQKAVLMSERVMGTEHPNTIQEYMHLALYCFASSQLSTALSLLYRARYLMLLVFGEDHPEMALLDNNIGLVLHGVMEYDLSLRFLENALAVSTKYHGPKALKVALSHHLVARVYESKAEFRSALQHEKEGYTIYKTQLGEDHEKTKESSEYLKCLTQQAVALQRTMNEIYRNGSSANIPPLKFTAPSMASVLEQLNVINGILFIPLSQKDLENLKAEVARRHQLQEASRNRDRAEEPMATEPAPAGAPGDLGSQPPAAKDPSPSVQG
# Sequence of UniProt Q9H078 (Q9H078 whole entry, looked up): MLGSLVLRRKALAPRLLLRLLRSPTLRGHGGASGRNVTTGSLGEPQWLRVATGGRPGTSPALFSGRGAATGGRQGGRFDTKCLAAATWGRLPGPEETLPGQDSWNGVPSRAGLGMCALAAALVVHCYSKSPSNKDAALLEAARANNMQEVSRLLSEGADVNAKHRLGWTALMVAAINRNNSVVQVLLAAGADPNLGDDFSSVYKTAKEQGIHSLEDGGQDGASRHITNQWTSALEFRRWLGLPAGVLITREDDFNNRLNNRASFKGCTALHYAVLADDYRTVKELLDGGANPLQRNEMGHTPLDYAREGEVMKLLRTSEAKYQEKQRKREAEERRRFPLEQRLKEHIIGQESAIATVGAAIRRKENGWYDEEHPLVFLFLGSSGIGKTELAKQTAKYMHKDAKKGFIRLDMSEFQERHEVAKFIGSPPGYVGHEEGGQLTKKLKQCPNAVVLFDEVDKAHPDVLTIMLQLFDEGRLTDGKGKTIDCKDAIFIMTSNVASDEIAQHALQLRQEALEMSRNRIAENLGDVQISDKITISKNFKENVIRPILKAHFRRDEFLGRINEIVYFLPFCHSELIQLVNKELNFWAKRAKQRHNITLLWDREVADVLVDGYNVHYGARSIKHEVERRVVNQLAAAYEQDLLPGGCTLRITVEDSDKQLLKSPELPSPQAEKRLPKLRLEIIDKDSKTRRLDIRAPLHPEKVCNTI
# Sequence of UniProt Q5RI15 (Q5RI15 whole entry, looked up): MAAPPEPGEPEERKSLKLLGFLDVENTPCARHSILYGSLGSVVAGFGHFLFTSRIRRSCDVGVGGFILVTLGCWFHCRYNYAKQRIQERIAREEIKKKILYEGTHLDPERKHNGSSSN
# Sequence of UniProt Q9UP83 (Q9UP83 whole entry, looked up): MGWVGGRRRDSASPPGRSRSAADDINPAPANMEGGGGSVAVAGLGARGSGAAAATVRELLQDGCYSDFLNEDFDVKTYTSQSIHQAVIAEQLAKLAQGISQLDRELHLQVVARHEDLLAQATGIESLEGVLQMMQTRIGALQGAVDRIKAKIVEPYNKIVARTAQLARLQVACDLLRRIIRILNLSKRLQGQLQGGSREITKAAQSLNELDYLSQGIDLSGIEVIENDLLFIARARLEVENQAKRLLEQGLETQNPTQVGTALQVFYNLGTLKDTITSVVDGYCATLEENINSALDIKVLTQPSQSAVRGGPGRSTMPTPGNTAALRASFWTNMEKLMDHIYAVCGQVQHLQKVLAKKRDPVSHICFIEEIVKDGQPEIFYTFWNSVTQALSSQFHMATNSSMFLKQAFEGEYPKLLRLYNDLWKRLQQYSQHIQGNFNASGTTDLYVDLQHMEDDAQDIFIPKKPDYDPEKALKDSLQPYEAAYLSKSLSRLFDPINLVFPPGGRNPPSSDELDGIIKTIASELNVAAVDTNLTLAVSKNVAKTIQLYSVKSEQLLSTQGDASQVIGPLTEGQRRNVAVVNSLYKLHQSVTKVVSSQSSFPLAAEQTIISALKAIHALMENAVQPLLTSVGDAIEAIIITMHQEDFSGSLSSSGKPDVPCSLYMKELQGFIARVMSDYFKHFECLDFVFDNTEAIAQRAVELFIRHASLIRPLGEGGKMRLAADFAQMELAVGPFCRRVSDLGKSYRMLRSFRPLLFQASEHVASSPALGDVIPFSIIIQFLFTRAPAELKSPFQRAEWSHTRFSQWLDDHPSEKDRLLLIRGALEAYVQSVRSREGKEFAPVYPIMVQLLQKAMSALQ
# Sequence of UniProt Q6ZPD9 (Q6ZPD9 whole entry, looked up): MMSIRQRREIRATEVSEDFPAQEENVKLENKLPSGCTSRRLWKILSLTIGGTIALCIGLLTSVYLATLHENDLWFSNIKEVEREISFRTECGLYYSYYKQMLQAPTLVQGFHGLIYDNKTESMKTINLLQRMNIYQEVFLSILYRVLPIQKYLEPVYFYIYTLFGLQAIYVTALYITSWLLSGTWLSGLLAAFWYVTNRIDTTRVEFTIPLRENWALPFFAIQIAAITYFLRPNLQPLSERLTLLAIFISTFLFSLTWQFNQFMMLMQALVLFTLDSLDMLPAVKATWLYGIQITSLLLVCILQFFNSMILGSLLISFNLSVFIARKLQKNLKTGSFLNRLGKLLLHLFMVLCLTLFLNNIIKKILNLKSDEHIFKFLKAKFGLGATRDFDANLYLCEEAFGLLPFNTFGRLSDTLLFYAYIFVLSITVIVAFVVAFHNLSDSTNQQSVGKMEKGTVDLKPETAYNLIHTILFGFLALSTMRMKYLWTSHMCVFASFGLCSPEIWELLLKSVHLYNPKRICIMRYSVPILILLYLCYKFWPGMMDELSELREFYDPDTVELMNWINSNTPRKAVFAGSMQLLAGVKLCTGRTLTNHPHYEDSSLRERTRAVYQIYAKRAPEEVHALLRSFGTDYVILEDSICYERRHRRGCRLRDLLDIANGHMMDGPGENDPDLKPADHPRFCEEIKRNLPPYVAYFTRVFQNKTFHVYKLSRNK
Target,log2 fold change [1],log2 fold change [2],log2 fold change [3],log2 fold change [4],log2 fold change [5]
DIAPH1 (UniProt H9KV28),-0.002,0.087,0.084,-0.083,-0.113
DICER1 (UniProt Q9UPY3),0.022,-0.58 (active),0.042,0.001,-0.004
CLPB isoform 2 (UniProt Q9H078),0.075,-0.446 (active),0.062,-0.028,0.016
CORO7 (UniProt P57737),-0.053,-0.019,-0.017,0.019,-0.045
CIB1 (UniProt Q99828),-0.027,0.049,-0.006,-0.037,-0.091
DPY19L3 (UniProt Q6ZPD9),-0.085,0.219,0.108,0.035,-0.024
DGCR8 (UniProt Q8WYQ5),-0.027,-0.38 (active),-0.041,-0.054,-0.066
DCP1A (UniProt Q9NPI6),-0.03,-0.234 (active),0.022,0.011,0.027
CLUH (UniProt O75153),-0.011,0.404 (active),0.071,0.033,0.01
CKAP5 (UniProt Q14008),-0.013,-0.269 (active),0.011,0.002,0.005
CYP51A1 (UniProt Q16850),-0.065,0.017,-0.084,0.864 (active),0.024
DMAC2L (UniProt Q99766),-0.023,-0.174,0.037,-0.038,0.022
CHUK (UniProt O15111),-0.016,-0.492 (active),0.103,0.054,0.012
COX20 isoform 2 (UniProt Q5RI15),-0.016,-0.079,0.011,-0.037,0.026
DHX32 (UniProt Q7L7V1),-0.044,-0.351,0.028,0.097,-0.002
CSNK1G3 (UniProt Q9Y6M4),-0.004,-0.011,0.055,-0.029,0.039
CSNK2B (UniProt P67870),0.2,-0.016,0.595 (active),0.023,0.241
DHRS11 (UniProt Q6UWP2),-0.006,-0.255 (active),-0.014,0.02,-0.011
CTPS2 (UniProt Q9NRF8),0.006,0.327 (active),0.007,-0.034,0.019
DNAJC1 (UniProt Q96KC8),0.003,0.017,0.025,-0.007,-0.032
CKAP2 (UniProt Q8WWK9),0.434 (active),0.011,-0.013,-0.044,0.033

Target,log2 fold change [1],log2 fold change [2],log2 fold change [3],log2 fold change [4],log2 fold change [5]
DCP2 (UniProt Q8IU60),-0.02,-0.446 (active),-0.033,0.085,-0.001
DHFR (UniProt P00374),-0.045,-0.214,0.133,0,0.002
DDB2 (UniProt Q92466),0.054,0.048,-0.022,-0.002,0.019
CNP (UniProt P09543),-0.017,-0.298 (active),-0.001,0.059,0.017
DOCK8 (UniProt Q8NF50),-0.015,-0.489 (active),0.06,0.022,-0.052
CLIP1 isoform 1 (UniProt P30622),-0.008,0.092,-0.01,-0.01,-0.009
CLCN3 isoform 2 (UniProt P51790),-0.059,-0.286 (active),0.033,-0.024,0.046
COG5 isoform 2 (UniProt Q9UP83),-0.005,-0.342 (active),0.073,-0.029,0.038
DOCK7 (UniProt Q96N67),0.032,-0.348 (active),0.053,-0.019,-0.039
CNST (UniProt Q6PJW8),0.051,0.056,-0.028,-0.067,-0.024
CIAO2A (UniProt Q9H5X1),0.021,0.368 (active),-0.016,-0.037,0.009
DAZAP1 (UniProt Q96EP5),0.032,-0.031,0.014,0.032,-0.001
CKS1B (UniProt P61024),-0.059,0.115,-0.004,-0.076,-0.021
DIAPH3 (UniProt Q9NSV4),-0.047,-0.584 (active),0.067,-0.006,-0.017
CUX1 isoform 2 (UniProt Q13948),-0.102,0.101,0.086,0.676,-0.077
CORO1A (UniProt P31146),0.094,-0.412 (active),-0.003,0.025,0.116
DCTN1 isoform 4 (UniProt Q14203),0.144,-0.143,-0.027,0.011,-0.085
CLIC2 (UniProt O15247),0.022,-0.369 (active),-0.018,0.029,0.005
CNOT4 isoform 9 (UniProt O95628),0.036,0.098,0.044,-0.031,0.009
DNM2 (UniProt P50570),0.011,-0.27 (active),0.061,-0.021,0.014
CNIH4 (UniProt Q9P003),0.09,0.08,0.055,0.114,0.038
